The source of these data is paper PMC7862700, “An all-to-all approach to the identification of sequence-specific readers for epigenetic DNA modifications on cytosine”.

Common to all, as to experiment: DAPPL (digital affinity profiling via proximity ligation, sequencing); 10 mM Tris-HCl pH 7.5, 50 mM NaCl, 1 mM DTT, 4% glycerol, room temperature, 30 min; GST-TFs on glutathione beads, 16-mer random dsDNA library, 0.1% formaldehyde crosslink after washing; high values mean tight binding
One test concerns the target T1, FEV (Homo sapiens, UniProt Q99581 1-238).
T1 sequence: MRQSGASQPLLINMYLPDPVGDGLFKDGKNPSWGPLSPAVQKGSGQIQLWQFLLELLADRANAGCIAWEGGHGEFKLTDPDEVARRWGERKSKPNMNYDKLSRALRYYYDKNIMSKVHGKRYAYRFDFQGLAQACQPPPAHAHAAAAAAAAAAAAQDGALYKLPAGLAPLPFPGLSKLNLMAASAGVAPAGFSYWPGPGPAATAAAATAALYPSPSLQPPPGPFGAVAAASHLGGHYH
The conditions noted are these: protein: recombinant; tags: N-terminal GST; dsDNA, one strand shown. The procedure, abridged:
(§1)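 After expression in yeast as GST fusions, human transcription factors were bound to glutathione beads, DNA-barcoded and mixed with a tag-only sample. The pools were incubated with 200 nmole of a 16-mer random double-stranded DNA library in Tris/NaCl/DTT/glycerol buffer (30 min, room temperature), washed and crosslinked with 0.1% formaldehyde. Proximity ligation with BsaI/T4 ligase ran for 1 h at 37 °C, before PCR amplification and sequencing on an Illumina NextSeq500. Binding signal is a hexamer's read frequency for a factor divided by its frequency for the tag-only sample.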

The target in a further test is ETV5 (Homo sapiens, UniProt P41161 1-510). The conditions noted are these: protein: recombinant; tags: N-terminal GST; dsDNA, one strand shown. The procedure, abridged: as §1
The target of a further test is HSF1 (Homo sapiens, UniProt Q00613 1-529). The conditions noted are these: protein: recombinant; tags: N-terminal GST; chain copies: 3; dsDNA, one strand shown. The procedure, abridged:
as §1

The target of the next test is T2, SPIC (Homo sapiens, UniProt Q8N5J4 1-248).
T2 sequence: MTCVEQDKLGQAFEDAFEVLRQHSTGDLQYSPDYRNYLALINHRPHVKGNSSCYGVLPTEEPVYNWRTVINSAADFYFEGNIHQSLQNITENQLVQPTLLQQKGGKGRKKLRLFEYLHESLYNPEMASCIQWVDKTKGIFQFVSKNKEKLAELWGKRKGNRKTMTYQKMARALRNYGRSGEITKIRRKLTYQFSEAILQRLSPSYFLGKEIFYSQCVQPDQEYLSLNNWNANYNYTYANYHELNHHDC
The conditions noted are these: protein: recombinant; tags: N-terminal GST; dsDNA, one strand shown. The procedure, abridged: as §1

The target in another test is ELF4 (Homo sapiens, UniProt Q99607 1-663). The settings on record: protein: recombinant; tags: N-terminal GST; dsDNA, one strand shown. The procedure, abridged:
as §1

A further test addresses T3, ELK4 (Homo sapiens, UniProt P28324-2 1-405).
T3 sequence: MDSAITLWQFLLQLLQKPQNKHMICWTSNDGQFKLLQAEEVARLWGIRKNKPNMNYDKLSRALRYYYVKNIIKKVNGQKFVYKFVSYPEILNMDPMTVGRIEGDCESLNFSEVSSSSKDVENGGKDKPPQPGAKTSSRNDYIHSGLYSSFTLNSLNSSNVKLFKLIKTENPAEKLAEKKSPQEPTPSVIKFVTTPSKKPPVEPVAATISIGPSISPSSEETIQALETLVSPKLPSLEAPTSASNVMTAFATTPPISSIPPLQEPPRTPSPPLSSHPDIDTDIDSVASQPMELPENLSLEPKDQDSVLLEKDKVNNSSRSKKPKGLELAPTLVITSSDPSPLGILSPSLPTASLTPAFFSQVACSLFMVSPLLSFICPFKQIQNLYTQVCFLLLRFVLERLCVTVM
The settings on record: protein: recombinant; tags: N-terminal GST; dsDNA, one strand shown. The procedure, abridged: as §1

In the next test the target is T4, ETV2 (Homo sapiens, UniProt O00321 1-342).
T4 sequence: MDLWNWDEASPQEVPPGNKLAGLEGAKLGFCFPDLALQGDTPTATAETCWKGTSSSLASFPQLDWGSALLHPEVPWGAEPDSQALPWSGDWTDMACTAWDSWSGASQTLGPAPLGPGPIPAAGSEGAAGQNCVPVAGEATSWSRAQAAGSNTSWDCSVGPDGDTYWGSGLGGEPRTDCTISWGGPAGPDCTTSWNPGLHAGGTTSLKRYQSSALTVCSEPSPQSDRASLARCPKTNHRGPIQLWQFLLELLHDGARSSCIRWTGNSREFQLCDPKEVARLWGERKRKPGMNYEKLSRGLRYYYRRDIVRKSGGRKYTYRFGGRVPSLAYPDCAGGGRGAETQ
The conditions noted are these: protein: recombinant; tags: N-terminal GST; dsDNA, one strand shown. The procedure, abridged:
as §1

The next test deals with T5, ELF3 (Homo sapiens, UniProt P78545 1-371).
T5 sequence: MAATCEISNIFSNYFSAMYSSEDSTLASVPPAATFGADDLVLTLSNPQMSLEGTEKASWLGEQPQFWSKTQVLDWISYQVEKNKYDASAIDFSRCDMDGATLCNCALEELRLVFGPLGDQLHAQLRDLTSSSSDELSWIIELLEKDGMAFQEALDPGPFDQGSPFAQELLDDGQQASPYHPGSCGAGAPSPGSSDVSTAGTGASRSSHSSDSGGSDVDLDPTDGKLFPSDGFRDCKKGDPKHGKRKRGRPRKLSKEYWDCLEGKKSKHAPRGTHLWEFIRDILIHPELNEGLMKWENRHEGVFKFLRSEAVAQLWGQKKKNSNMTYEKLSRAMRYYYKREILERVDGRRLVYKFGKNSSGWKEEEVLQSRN
The settings on record: protein: recombinant; tags: N-terminal GST; dsDNA, one strand shown. The procedure, abridged: as §1

A further test deals with CRX (Homo sapiens, UniProt O43186 1-299). The settings on record: protein: recombinant; tags: N-terminal GST; dsDNA, one strand shown. The procedure, abridged: as §1
The target in the next test is ETV1 (Homo sapiens, UniProt P50549 1-477). The conditions noted are these: protein: recombinant; tags: N-terminal GST; dsDNA, one strand shown. The procedure, abridged: as §1
A further test deals with T6, ERF (Homo sapiens, UniProt P50548 1-548).
T6 sequence: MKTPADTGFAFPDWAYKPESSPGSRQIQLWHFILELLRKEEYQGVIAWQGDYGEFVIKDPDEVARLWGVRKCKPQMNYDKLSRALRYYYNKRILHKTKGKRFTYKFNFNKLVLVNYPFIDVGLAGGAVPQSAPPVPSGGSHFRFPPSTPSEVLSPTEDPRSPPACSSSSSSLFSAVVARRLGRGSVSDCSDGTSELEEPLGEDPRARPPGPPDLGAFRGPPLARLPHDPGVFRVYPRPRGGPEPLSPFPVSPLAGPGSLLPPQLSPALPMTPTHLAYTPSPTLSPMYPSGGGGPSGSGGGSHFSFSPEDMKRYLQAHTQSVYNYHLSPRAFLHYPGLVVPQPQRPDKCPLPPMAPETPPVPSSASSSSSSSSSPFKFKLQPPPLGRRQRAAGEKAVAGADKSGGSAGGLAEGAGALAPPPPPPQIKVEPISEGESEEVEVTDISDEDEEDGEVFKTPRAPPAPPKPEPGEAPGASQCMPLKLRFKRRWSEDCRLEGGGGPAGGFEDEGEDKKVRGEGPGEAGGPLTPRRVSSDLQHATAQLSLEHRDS
The settings on record: protein: recombinant; tags: N-terminal GST; dsDNA, one strand shown. The procedure, abridged:
as §1

The next test addresses T7, ETV3L (Homo sapiens, UniProt Q6ZN32 1-361).
T7 sequence: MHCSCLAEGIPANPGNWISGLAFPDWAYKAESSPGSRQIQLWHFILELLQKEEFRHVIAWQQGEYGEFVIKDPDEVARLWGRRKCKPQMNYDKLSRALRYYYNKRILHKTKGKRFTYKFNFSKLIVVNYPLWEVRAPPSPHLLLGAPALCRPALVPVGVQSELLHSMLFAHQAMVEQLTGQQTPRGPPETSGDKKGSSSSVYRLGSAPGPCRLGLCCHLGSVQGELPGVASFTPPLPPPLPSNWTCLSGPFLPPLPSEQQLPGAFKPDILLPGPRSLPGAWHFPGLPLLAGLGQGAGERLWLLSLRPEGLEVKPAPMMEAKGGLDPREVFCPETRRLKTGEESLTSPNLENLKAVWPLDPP
The conditions noted are these: protein: recombinant; tags: N-terminal GST; dsDNA, one strand shown. The procedure, abridged: as §1

The next test deals with T8, ETS2 (Homo sapiens, UniProt P15036 1-469).
T8 sequence: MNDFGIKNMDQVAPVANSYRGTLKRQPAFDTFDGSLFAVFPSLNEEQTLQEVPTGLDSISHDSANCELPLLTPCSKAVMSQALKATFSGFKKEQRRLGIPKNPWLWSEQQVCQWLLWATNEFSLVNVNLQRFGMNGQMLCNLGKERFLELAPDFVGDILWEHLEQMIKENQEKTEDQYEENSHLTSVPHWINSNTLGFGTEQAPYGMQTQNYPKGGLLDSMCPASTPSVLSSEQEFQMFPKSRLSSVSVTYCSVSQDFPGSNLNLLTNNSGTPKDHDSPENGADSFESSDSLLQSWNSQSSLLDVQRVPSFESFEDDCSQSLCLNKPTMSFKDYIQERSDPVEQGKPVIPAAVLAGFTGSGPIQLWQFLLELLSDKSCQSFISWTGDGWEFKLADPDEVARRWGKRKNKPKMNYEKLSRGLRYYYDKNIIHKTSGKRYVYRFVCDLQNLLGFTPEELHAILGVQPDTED
The settings on record: protein: recombinant; tags: N-terminal GST; dsDNA, one strand shown. The procedure, abridged:
as §1

For another test, the target named is T9, SPDEF (Homo sapiens, UniProt O95238 1-335).
T9 sequence: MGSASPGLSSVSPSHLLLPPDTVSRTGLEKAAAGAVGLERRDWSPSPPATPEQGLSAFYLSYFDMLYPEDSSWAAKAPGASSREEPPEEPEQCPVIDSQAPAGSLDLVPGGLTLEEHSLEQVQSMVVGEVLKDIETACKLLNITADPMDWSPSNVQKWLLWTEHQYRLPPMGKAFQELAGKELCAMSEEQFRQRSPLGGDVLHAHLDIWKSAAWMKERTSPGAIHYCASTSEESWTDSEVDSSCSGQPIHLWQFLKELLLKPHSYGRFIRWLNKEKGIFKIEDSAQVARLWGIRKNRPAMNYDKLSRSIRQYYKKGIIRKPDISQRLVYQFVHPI
The settings on record: protein: recombinant; tags: N-terminal GST; dsDNA, one strand shown. The procedure, abridged:
as §1

The next test concerns the target T10, ETV7 (Homo sapiens, UniProt Q9Y603 1-341).
T10 sequence: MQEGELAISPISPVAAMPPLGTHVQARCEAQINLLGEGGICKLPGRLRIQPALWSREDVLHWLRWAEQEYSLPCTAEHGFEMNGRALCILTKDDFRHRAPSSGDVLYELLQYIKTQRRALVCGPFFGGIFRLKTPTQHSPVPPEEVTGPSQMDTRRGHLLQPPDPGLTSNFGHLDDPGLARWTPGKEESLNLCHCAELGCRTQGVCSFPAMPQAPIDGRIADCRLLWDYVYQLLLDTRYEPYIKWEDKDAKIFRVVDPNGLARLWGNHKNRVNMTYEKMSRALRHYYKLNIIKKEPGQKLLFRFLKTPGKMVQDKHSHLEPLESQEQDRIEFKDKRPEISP
The settings on record: protein: recombinant; tags: N-terminal GST; dsDNA, one strand shown. The procedure, abridged:
as §1

A further test deals with T11, ELF5 (Homo sapiens, UniProt Q9UKW6-2 1-255).
T11 sequence: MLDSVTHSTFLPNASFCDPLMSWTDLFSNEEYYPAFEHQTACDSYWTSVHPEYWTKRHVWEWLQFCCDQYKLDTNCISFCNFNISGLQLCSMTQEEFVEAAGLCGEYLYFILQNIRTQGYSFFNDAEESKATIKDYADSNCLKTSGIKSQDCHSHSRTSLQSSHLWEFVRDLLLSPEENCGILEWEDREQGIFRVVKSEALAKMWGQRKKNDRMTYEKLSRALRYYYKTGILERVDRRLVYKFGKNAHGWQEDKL
The settings on record: protein: recombinant; tags: N-terminal GST; dsDNA, one strand shown. The procedure, abridged: as §1

The next test addresses T12, ETV3 (Homo sapiens, UniProt P41162-2 1-143).
T12 sequence: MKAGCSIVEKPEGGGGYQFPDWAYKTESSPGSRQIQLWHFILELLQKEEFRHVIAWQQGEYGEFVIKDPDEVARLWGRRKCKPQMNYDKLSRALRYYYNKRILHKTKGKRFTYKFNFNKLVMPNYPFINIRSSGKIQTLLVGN
The settings on record: protein: recombinant; tags: N-terminal GST; dsDNA, one strand shown. The procedure, abridged:
as §1

Another test addresses ETV6 (Homo sapiens, UniProt P41212 1-452). The settings on record: protein: recombinant; tags: N-terminal GST; dsDNA, one strand shown. The procedure, abridged:
as §1

Sequence of HSF1 (Q00613 whole entry): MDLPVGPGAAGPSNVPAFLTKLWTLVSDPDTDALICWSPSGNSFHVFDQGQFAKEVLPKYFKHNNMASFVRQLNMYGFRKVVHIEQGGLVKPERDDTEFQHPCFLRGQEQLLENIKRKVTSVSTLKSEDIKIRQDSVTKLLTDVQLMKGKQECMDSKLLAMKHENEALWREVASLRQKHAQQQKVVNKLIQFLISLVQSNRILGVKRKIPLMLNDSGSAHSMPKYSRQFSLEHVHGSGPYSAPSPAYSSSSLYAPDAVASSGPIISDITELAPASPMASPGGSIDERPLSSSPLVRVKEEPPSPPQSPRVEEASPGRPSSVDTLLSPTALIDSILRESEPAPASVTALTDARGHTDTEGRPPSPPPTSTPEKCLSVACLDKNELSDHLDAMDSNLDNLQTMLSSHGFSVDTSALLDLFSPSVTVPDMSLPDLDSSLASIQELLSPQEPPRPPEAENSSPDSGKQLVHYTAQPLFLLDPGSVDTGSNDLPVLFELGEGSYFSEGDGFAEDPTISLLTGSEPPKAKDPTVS
Sequence of ETV6 (P41212 whole entry): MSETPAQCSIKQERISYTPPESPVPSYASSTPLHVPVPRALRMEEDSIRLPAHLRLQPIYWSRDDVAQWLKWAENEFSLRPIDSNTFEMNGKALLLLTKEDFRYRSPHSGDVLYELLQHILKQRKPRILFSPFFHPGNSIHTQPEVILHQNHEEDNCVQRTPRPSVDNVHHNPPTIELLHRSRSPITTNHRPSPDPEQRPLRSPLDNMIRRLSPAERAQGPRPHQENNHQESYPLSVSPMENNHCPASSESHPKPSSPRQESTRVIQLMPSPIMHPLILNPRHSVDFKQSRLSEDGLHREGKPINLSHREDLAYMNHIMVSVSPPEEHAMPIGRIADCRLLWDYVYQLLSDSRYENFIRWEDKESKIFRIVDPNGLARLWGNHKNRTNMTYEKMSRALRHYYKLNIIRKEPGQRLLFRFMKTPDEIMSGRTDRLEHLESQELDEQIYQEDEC
Sequence of ETV5 (P41161 whole entry): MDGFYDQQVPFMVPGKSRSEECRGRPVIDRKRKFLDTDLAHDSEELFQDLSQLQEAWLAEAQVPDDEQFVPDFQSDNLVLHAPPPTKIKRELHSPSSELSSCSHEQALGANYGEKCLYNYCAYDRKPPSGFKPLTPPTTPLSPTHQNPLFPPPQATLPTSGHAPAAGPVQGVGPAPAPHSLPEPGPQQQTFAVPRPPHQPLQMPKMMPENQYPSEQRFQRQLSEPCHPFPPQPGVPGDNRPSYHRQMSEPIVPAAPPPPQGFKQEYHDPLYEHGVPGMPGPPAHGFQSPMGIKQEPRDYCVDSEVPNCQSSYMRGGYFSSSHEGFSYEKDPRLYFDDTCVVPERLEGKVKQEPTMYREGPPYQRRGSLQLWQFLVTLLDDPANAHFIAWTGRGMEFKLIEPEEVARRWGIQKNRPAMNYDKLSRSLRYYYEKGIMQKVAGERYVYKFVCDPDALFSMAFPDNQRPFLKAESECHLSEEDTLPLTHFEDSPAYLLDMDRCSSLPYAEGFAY
Sequence of ETV1 (P50549 whole entry): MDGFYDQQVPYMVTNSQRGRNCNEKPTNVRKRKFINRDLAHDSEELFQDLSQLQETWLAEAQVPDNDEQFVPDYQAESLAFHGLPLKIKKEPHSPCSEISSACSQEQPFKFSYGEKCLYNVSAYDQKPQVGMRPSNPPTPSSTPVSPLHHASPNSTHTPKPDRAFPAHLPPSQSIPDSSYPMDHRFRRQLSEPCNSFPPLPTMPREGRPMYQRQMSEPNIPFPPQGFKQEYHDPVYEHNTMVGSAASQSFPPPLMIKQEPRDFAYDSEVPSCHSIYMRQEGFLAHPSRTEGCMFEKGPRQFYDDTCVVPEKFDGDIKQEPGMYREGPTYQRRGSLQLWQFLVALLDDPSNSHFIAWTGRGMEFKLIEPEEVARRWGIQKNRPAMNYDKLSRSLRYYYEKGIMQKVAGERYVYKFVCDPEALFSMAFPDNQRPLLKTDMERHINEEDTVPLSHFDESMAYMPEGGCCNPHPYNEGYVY
Sequence of CRX (O43186 whole entry): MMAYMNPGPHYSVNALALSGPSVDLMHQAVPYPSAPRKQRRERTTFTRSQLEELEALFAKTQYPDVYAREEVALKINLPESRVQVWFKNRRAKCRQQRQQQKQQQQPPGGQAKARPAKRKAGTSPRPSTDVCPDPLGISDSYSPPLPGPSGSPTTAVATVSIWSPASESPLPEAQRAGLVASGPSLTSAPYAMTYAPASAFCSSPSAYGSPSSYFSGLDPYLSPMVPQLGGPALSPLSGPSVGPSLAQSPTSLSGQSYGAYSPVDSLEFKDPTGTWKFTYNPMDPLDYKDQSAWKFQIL
Sequence of ELF4 (Q99607 whole entry): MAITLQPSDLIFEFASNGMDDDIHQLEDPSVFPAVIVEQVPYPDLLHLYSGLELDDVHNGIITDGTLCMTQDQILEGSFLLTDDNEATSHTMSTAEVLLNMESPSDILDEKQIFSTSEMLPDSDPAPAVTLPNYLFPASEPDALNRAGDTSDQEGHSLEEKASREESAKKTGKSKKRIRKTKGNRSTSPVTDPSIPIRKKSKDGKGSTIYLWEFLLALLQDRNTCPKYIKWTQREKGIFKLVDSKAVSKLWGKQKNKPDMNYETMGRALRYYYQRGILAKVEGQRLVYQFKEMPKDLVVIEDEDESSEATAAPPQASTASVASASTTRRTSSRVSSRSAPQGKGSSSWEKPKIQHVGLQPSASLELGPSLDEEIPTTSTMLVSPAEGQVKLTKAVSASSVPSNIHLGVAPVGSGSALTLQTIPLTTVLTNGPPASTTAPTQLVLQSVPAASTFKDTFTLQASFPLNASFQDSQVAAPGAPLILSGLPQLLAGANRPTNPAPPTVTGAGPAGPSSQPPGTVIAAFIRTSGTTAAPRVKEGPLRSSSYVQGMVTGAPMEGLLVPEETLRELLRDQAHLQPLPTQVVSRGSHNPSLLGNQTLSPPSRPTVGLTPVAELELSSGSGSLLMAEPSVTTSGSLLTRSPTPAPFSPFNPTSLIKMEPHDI

In the case of CCTCCA, the binding signal in the test with FEV was 1.31 fold enrichment (6-mer frequency, TF over GST control); with ETV5, 1.34 fold enrichment (6-mer frequency, TF over GST control); in the test with HSF1, 1.29 fold enrichment (6-mer frequency, TF over GST control); with SPIC, 1.34 fold enrichment (6-mer frequency, TF over GST control); in the test with ELF4, 1.38 fold enrichment (6-mer frequency, TF over GST control); in the test with ELK4 it was 1.47 fold enrichment (6-mer frequency, TF over GST control). Also, the binding signal was 1.43 fold enrichment (6-mer frequency, TF over GST control) in the test with ETV2; 1.02 fold enrichment (6-mer frequency, TF over GST control) with ELF3; 1.12 fold enrichment (6-mer frequency, TF over GST control) in the test with CRX; 1.36 fold enrichment (6-mer frequency, TF over GST control) with ETV1; 1.34 fold enrichment (6-mer frequency, TF over GST control) in the test with ERF; 1.24 fold enrichment (6-mer frequency, TF over GST control) in the test with ETV3L. Moreover, the binding signal with ETS2 is 1.31 fold enrichment (6-mer frequency, TF over GST control); with SPDEF, 1.34 fold enrichment (6-mer frequency, TF over GST control); with ETV7, 1.36 fold enrichment (6-mer frequency, TF over GST control); with ELF5, 1.42 fold enrichment (6-mer frequency, TF over GST control); with ETV3, 1.24 fold enrichment (6-mer frequency, TF over GST control); with ETV6, 1.29 fold enrichment (6-mer frequency, TF over GST control).
